Results: PubChem BioAssay
Active and inactive are the calls of the source.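 Rule for the calls: active = compounds whose cell count with miR-34 switched on is under 0.7 times the count with it off; inactive = the rest.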

Assay: viability loss with induced miR-34 in A549 – imaging, A549 dox-inducible miR-34, nuclei and caspase counts, primary screen (AID 1347080); note: test concentration not given here
Details: A549 miR-34 inducible, Hoechst nuclei count, 48 h
[1] = stronger effect = lower value, cell number ratio, induced over uninduced
[2] = measured here: relative caspase fold change +Dox/-Dox
[3] = measured here: total cells with miR-34 induction, stronger effect = lower value
[4] = measured here: total cells without miR-34 induction

Row | SMILES | fold change [1] | fold change [2] | cell count [3] | cell count [4]
1 | CCCCC[C@H](O)C/C=C1/C(=O)C[C@H](O)[C@@H]1C/C=C\CCCC(=O)O | 0.935 (inactive) | 1.09 | 5280 | 5650
2 | CCCCCCCCCCCCCCCC(=O)OC[C@H](COP(=O)([O-])OCC[N+](C)(C)C)OC(=O)CCCCCCCC(=O)/C=C/C(=O)O | 0.943 (inactive) | 0.858 | 5750 | 6100
3 | CCCCC[C@@H](O)/C=C/[C@@H]1[C@H](C/C=C\CCCC(=O)O)[C@@H](O)C[C@H]1O | 0.832 (inactive) | 1.39 | 5000 | 6010
4 | CCCCCCCCNC(=O)Cc1c(C)n(C(=O)c2ccc(Cl)cc2)c2ccc(OC)cc12 | 1.03 (inactive) | 0.978 | 5650 | 5490
5 | CCCCNC(=O)NS(=O)(=O)c1ccc(CO)cc1 | 1.05 (inactive) | 0.775 | 5120 | 4890
6 | CC(C)=CCC/C(C)=C/CC/C(C)=C/CC[C@]1(C)CCc2cc(O)cc(C)c2O1 | 0.922 (inactive) | 1.06 | 5270 | 5720
7 | CCCCC[C@H](O)/C=C/[C@@H]1[C@@H](CCCCCCC(=O)O)[C@H](O)C[C@@H]1O | 0.98 (inactive) | 1.16 | 6220 | 6350
8 | CCCCC[C@H](O)/C=C/[C@H]1C2COC(C2)[C@@H]1C/C=C\CCCC(=O)O (some centres not stated) | 0.904 (inactive) | 0.954 | 5380 | 5950
9 | O=C1OC[C@@H](Cc2cccc(O)c2)[C@@H]1Cc1cccc(O)c1 | 0.923 (inactive) | 1.92 | 5590 | 6060
10 | CCCCC/C=C/C/C=C/CCCCCCCC(=O)O | 1.12 (inactive) | 0.989 | 6880 | 6150
11 | CCOC(=O)c1c(Cc2cccc(Cl)c2)[nH]c2c1cc(O)c1ccccc12 | 0.954 (inactive) | 1.94 | 4980 | 5220
12 | CCCCCC(=O)CC[C@@H]1[C@@H](CCCCCCC(=O)O)[C@@H](O)C[C@H]1O | 0.953 (inactive) | 1.23 | 6140 | 6450
13 | CCCCC[C@H](O)/C=C/[C@H]1CC[C@@H](O)[C@@H]1C/C=C\CCCC(=O)O | 0.973 (inactive) | 1.34 | 5950 | 6110
14 | O=C(O)CCC/C=C\C[C@@H]1[C@@H](/C=C/[C@@H](O)C2Cc3ccccc3C2)[C@@H](F)C[C@@H]1O | 0.86 (inactive) | 2.11 | 4580 | 5320
15 | COC(=O)CCCCCC[C@@H]1[C@@H](CCC(O)C#Cc2ccccc2F)[C@H](O)C[C@@H]1O (some centres not stated) | 1.01 (inactive) | 0.855 | 5830 | 5780
16 | O=C(NCCN1CCC(n2c(=O)[nH]c3cc(Cl)ccc32)CC1)c1ccc(F)cc1 | 0.968 (inactive) | 1.46 | 6040 | 6240
17 | CCC(C)(C)C(=O)C(=O)N1CCCC[C@H]1C(=O)O[C@H](CCc1ccc(OC)c(OC)c1)c1cccc(N)c1 | 0.702 (inactive) | 0.49 | 4270 | 6080
18 | O=C(O)CCCCCCC1C(=O)N(Cc2ccccc2)C(=O)N1NCC(O)C1CCCCC1 (configuration not stated) | 0.813 (inactive) | 2.25 | 5360 | 6590
19 | CCCCN=C(N)NO | 1.06 (inactive) | 1.14 | 6280 | 5930
20 | CC/C=C\C/C=C\C/C=C\C/C=C\C/C=C\CCCC(=O)O[C@H](COCCCCCCCCCCCCCCCC)COP(=O)([O-])OCC[N+](C)(C)C | 0.886 (inactive) | 1.31 | 5330 | 6010
21 | CCCCCCCCCCCCCCCCOC[C@H](COP(=O)([O-])OCCCCCC[N+](C)(C)C)OC(C)=O | 0.912 (inactive) | 1.73 | 5260 | 5770
22 | CCCCCCCCCCCCCCCCOC[C@@H](CO)SC(C)=O | 1.02 (inactive) | 0.6 | 5400 | 5270
23 | CCCCC[C@H](O)/C=C/[C@H]1[C@H](O)CC(=O)[C@@H]1C/C=C\CCCC(=O)Oc1ccc(NC(C)=O)cc1 | 0.993 (inactive) | 0.876 | 6020 | 6060
24 | COc1cc2c3cc1Oc1c(OC)c(OC)cc4c1[C@@H](Cc1ccc(OC(=O)c5ccc([N+](=O)[O-])cc5)c(c1)Oc1ccc(cc1)C[C@@H]3N(C)CC2)N(C)CC4 | 1.06 (inactive) | 0.897 | 2050 | 1940
25 | CCCCC/C=C\C/C=C\C/C=C\C/C=C\CCCCNC(=O)c1ccc(O)cc1 | 0.937 (inactive) | 0.908 | 5740 | 6120
26 | C=CC[C@@H]1/C=C(\C)C[C@@H](C)C[C@H](OC)[C@H]2O[C@@](O)(C(=O)C(=O)N3CCCC[C@H]3C(=O)O[C@H](/C(C)=C/[C@@H]3CC[C@@H](O)[C@H](OC)C3)[C@H](C)[C@@H](O)CC1=O)[C@H](C)C[C@@H]2OC | 0.908 (inactive) | 0.315 | 5040 | 5550
27 | CC(C)CCCC(C)NC(C)C (configuration not stated) | 0.993 (inactive) | 0.874 | 8610 | 8670
28 | CCCCCCCCCCCCCCCC(=O)N[C@H](C)CO | 0.916 (inactive) | 0.934 | 5780 | 6310
